UDG counter = Primary qHTS assay for inhibitors of Activation Induced Cytidine Deaminase (AID): UDG Counterscreen signal; FRET deamination/UDG coupled assay, UDG read, 4 h; Uracil-DNA glycosylase; Potency, µM (series often up to 115 µM), without a hit: at the top dose activity change, negative = inhibition, hits mostly inhibitors; 91,000 compounds, 0.14% hits; AID 1347430, 2020; also: potency is read from the fitted curve at half-maximal effect; % is scaled to controls: 0 for no effect and ±100 for the full control effect; nearly all actives have a fitted effect of over 65% in size
AID inhibitor = Primary qHTS assay for inhibitors of Activation Induced Cytidine Deaminase (AID): AID signal; Single-stranded DNA cytosine deaminase (Homo sapiens), Q9GZX7; AID deamination FRET fluorescence, UDG-coupled, 4 h; Potency, µM (titrated, usually from 115 µM), actives largely listed as inhibitors; 91,000 compounds, 0.32% hits; AID 1347428, 2020; also: potency is read from the fitted curve at half-maximal effect; % is scaled to controls: 0 for no effect and ±100 for the full control effect; nearly all actives have a fitted effect of over 25% in size
Target sequence (Q9GZX7 whole entry, looked up): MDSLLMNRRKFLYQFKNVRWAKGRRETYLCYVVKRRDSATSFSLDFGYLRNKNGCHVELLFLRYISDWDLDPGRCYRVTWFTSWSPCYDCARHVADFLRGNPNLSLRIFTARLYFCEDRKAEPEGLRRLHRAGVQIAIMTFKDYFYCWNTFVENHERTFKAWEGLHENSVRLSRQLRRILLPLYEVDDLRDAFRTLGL
GPR32 ag = qHTS for Agonists of Human Resolvin D1 Receptor DRV1; CHO-K1 GPR32 beta-arrestin PathHunter luminescence, 90 min; zero percent set by DMSO-only wells; 48,000 compounds, 2.5% hits; Probable G-protein coupled receptor 32 (Homo sapiens), O75388; activation, % at 76.9 µM;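 active = activation of at least 60% and not above a set upper limit, about 1 call in 100 departs from these limits; inconclusive = activation of 40% to 60%, or above that upper limit; inactive = activation under 40%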; also: 0% is about no effect
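CHO-K1 cells stably expressing ProLink-tagged GPR32 and Enzyme Activator-tagged beta-arrestin were seeded at 2,500 cells/well overnight, exposed to compounds for 90 min at 37 °C, then read by beta-Gal complementation chemiluminescence after 1 h detection reagent.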
The depositor's hits bear a star; i = inactive; ? = inconclusive; / = no result shown; ! = a repeat was not active; [ ] = dose if it differs, or a comment. This excerpt belongs to a sample that is enriched for hits. Unless noted, calls follow the shape of the dose curve; as a rule, active = well fitted curve in the direction sought with a large enough effect; inconclusive = small, poorly fitted or top-dose-only effect, or another doubt; inactive = no such curve, though single readings can be large; an effect the other way counts as inactive or inconclusive.

SMILES	UDG counter	AID inhibitor	GPR32 ag
COc1ccccc1CNc1ncnc2onc(-c3ccc(Cl)cc3)c12	-1%	i	30
Cc1ccc(C)c(NC(=O)N(C)CCc2c(C)nn(C)c2C)c1	-24%	i	-13
Cc1ccc2nc(-c3ccc(O)cc3)sc2c1	-11%	i	/
Cc1ccc(C2C=C(c3ccc(Cl)cc3)Nc3nc(NS(=O)(=O)c4ccccc4)nn32)cc1 (configuration not stated)	-3%	?	73*
Cc1ccc(CNC(=O)c2sc3nc(-c4ccc(F)cc4)ccc3c2N)cc1	-18%	?	96*
O=C(NCCCCCO)C1CCN(c2nc(Cl)nc3nc[nH]c23)CC1	89µM*	i	/
COc1ccc(-c2nc3c(c(SCC(=O)Nc4cccc(O)c4)n2)Cc2c(CO)cnc(C)c2O3)cc1	-15%	45µM*	-5
COc1ccc(Cl)cc1NS(=O)(=O)c1ccc2c(c1)NC(=O)CC(=O)N2	-1%	i	-5
CC1=C(/C=C/C(C)=C/C=C/C(C)=C\C(=O)O)C(C)(C)CCC1	-6%	i	-8
CC(=O)c1ccc(N2CCN(S(=O)(=O)c3ccc(-c4coc(C)n4)cc3)CC2)cc1	-7%	i	63*
COc1cccc(-c2cc(C(=O)Nc3ccn(Cc4ccc(C)cc4)n3)no2)c1	-2%	i	50
COc1ccc(C(=O)Nc2ccccc2)cc1S(=O)(=O)Nc1ccc(Br)cc1	-11%	i	90*
CCOC(=O)c1ccccc1NC(=O)COC(=O)CC(C)(C)CC1=NS(=O)(=O)c2ccccc2N1	4%	i	84*
COc1ccc(C(=O)Nc2ccc3oc(-c4ccncc4)nc3c2)cc1	?	i	/
COc1cccc(CNCCSc2nnnn2C)c1OCc1ccccc1F	-2%	i	30
CCCCCn1nc(C(=O)Nc2ccc(C(=O)NC(C)(C)C)cc2)c2ccccc2c1=O	-4%	i	/
CCCCN(C(=O)CN1CCN(c2ccccc2)CC1)c1c(N)n(CC(C)C)c(=O)[nH]c1=O	-4%	i	/
CCOc1ccc(OCC)c(NC(=O)C(NS(=O)(=O)c2ccc(Br)s2)c2ccccc2)c1 (configuration not stated)	-13%[57.5 µM]	i	85*
COc1ccc(S(=O)(=O)N2CCn3cccc3C2c2ccccc2)cc1 (configuration not stated)	?	i	/
CCCCn1c(NCc2cc(Br)ccc2O)nc2ccccc21	-24%	i	?
Cc1ccc(C(NC(=O)COc2ccccc2)c2cccs2)cc1 (configuration not stated)	3%	i	/
O=C(Nc1nc(-c2ccc(Br)cc2)ns1)c1ccccc1F	0%[57.5 µM]	i	60*
O=C(Cn1nnc(-c2ccccc2Cl)n1)Nc1ccc(Br)cc1	-2%	i	11
CCc1ccc(Nc2nnc(-n3nc(C)cc3C)c3ccccc23)cc1	30%	i	-13
O=C(Cc1c[nH]c2ccccc12)NCCc1ccc(Cl)cc1	-3%	i	/
SMILES	UDG counter	AID inhibitor	GPR32 ag
COc1ccc(N2CCN(C(=O)c3cc4c(-c5ccccc5F)nn(C)c4s3)CC2)cc1	-10%	?	11
Cc1oc2ccc(O)c(CN3CCCC3)c2c1C(=O)Nc1ccc(C(C)C)cc1	3%	i	118*
CC(CC(=O)NCc1ccc(Cl)cc1Cl)CC1=NS(=O)(=O)c2ccccc2N1 (configuration not stated)	6%	i	66*
Cc1ccc(O)c(NC(=O)CCSc2nc(-c3ccco3)cc(C(F)(F)F)n2)c1	-8%[57.5 µM]	i	74*
Cc1ccc(C)c(CSc2nc3nc[nH]c3c(=O)[nH]2)c1	-5%	i	/
CCCCOc1ccc(C(=O)N(Cc2ccc(C(C)C)cc2)C2CCS(=O)(=O)C2)cc1 (configuration not stated)	-10%	25µM*	-41
CC(O)CNS(=O)(=O)c1cccc(C(=O)O)c1 (configuration not stated)	2%	i	/
CC(OC(=O)c1csc(NCc2ccccc2)n1)C(=O)N(C)Cc1ccccc1 (configuration not stated)	-1%	i	/
Cn1c2ccccc2c2c(C(=O)N3CCN(c4cccc(C(F)(F)F)c4)CC3)cn(C3CCCCC3)c(=O)c21	-13%	?	-30
S=C(NCc1ccccc1)NC1CC1	6%	i	/
CCOc1ccc(NC(=O)CSc2nc(-c3ccc(OC)cc3)nc3c2Cc2c(CO)cnc(C)c2O3)cc1	2%	i	-15
COc1ccc(Cl)cc1NC(=O)CN1C(=O)COc2ccc(S(=O)(=O)NC3CCCC3)cc21	-4%[57.5 µM]	i	-2

High-throughput results deposited in PubChem by National Center for Advancing Translational Sciences (NCATS).
